Shown is part of a subset that was picked to be rich in hits.
TbREL1 inh: TbREL1 inhibition, primary screen; AID 1117264; hit rate 0.49% among 89,000; P86926; TbREL1 RNA ligation, FRET fluorescence; inhibition, % at 9.66 µM;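 active = inhibition above the mean inhibition across all screened compounds plus 3 SD, cut at about 11% in these data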
Target sequence (P86926 whole entry, looked up): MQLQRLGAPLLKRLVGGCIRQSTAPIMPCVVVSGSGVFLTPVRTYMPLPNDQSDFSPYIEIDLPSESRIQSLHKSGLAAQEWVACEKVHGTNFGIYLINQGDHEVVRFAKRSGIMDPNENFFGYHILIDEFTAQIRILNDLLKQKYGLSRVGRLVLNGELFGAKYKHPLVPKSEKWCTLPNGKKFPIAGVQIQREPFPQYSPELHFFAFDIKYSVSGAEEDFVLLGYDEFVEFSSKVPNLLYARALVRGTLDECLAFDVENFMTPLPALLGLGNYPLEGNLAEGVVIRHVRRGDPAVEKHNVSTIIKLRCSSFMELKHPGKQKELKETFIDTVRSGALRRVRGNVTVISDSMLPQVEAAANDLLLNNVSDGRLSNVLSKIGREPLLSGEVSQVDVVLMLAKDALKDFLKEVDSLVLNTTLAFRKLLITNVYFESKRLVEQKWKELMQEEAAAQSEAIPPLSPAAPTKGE
TbREL1 conf: TbREL1 inhibition, confirmation; shares compounds with TbREL1 inh; TbREL1 RNA ligation, FRET fluorescence; inhibition, % at 9.66 µM; hit rate 37% among 390;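 active = mean inhibition across replicates above a set limit taken from the earlier primary screen, cut at about 11% in these data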
Hits are given with their value; n = inactive.

SMILES | TbREL1 inh | others
Cc1ccc2nc(C3CCCCC3)c(Cc3ccccc3C(F)(F)F)n2c1 | n
O[C@@H](Cc1ccccc1)[C@@H](/C=C/c1ccccc1)NCCc1ccccc1 | 11.4 | TbREL1 conf=n
CCCC[C@H]1C2CC(OC(=O)Nc3ccccc3C(F)(F)F)C(C2)[C@H]2CCCCN21 (some centres not stated) | n
CCC(C)N(C(=O)c1oc(=O)c2ccccc2c1-c1ccc(C)cc1)C(C)CC (configuration not stated) | n
C[C@H]1[C@H](c2ccccc2)OC(O)([C@H](Cc2ccccc2)NC(=O)OC(C)(C)C)CN1C (some centres not stated) | n
Cc1ccc(N(C(=O)c2ccco2)C(C(=O)NC2CCCC2)c2ccco2)c(C)c1 (configuration not stated) | n
CN(C)CCCN(C(=O)CCS(=O)(=O)c1ccccc1)c1nc2cc3c(cc2s1)OCO3 | n
C/C(=N\NC(=O)CNc1cccc(C)c1)c1ccc(Br)s1 | n
Fc1ccccc1OCCCN1CCOCC1 | n
CCOc1ccc(-n2c(SCC(=O)Nc3ccc4c(c3)OCCO4)nnc2-c2ccncc2)cc1 | n
CC(C)NC(=O)CCCn1cc([N+](=O)[O-])cn1 | n
COc1cccc(CNC(=O)Cn2c(-c3ccccc3)cc(C(C)=O)c2C)c1OC | n
CCCCNC(=O)C1CCCN1C(=O)Nc1ccc(Cl)cc1 (configuration not stated) | n
O=C(O)c1ccc([N+](=O)[O-])cc1 | n
CCOC(=O)[C@@]12CCCC=C1N(CCc1ccc(Cl)cc1)C(=O)[C@H]2CC(=O)NCc1ccc(C)o1 | n
O=C(NCC1CCCO1)C1C2C=CC3(CN(Cc4cccs4)C(=O)C13)O2 (configuration not stated) | 20 | TbREL1 conf=n
CCCN1C(=O)c2n[nH]c(C)c2C1c1ccc(Br)cc1 (configuration not stated) | n
Cc1ccc(C(C(=O)NC2CCCCC2)N(C(=O)Cc2c[nH]c3ccccc23)c2ccccc2C)o1 (configuration not stated) | n
CSc1ccccc1NC(=O)CN(C)CC(=O)Nc1c(F)cccc1F | 16.1 | TbREL1 conf=n
CCOC(=O)c1cccc(NC(=O)CN(C)S(=O)(=O)c2cc(OC)ccc2OC)c1 | n
O=C(Cn1cnc2ccccc2c1=O)N1CCN(Cc2ccc(F)cc2)CC1 | n
COC(=O)[C@]12C[C@H](CC(=O)NCCCCc3ccccc3)C(=O)N(Cc3ccccc3)C1=C[C@H](COCc1ccccc1)O[C@@H]2C | n
CCc1ccc(Cn2c(=O)n(Cc3ccc(C(=O)NCCCOC)cc3)c(=O)c3ccccc32)cc1 | n
CC(=O)N1CCN(c2ccc(C(N)=O)cc2[N+](=O)[O-])CC1 | n
CCCC1S/C(=N/N=C/c2ccco2)NC1=O (configuration not stated) | n
SMILES | TbREL1 inh | others
Cc1cc(N2CCOc3ccccc32)nc2ccccc12 | n
COC(=O)C(CN)CN1C(=O)c2ccccc2C1=O (configuration not stated) | n
CC(C)NCCOCCOc1ccc(Cl)cc1Br | n
O=c1c2c(-c3ccco3)csc2nc(SCc2cn3cccnc3n2)n1-c1ccccc1 | 22.6 | TbREL1 conf=n
CN(C(=O)c1ccccc1C(=O)OCC(=O)NCc1cccs1)C1CCCCC1 | n
CN1CCC(N[C@@H](Cc2c[nH]c3ccccc23)C(=O)NCC(c2ccccc2)c2ccccc2)(C(=O)NC2CCCCC2)CC1 | n
O=C(NCCc1ccccc1)O[C@H]1CC[C@@]23CCCN2C(=O)CCC[C@H]3C1 | n
COC(=O)C(CC(=O)c1ccccc1)CC(=O)c1ccccc1 | n
CC1(C(=O)NCc2ccc(F)c(F)c2)Cc2c(-c3cccc(C(N)=O)c3)ccnc2O1 (configuration not stated) | n
C[C@@H]1[C@@H](O)C[C@@]2(C[C@H](O)c3cc(Cl)ccc3O2)O[C@H]1c1ccccc1Cl | n
O=C(CN1CCCCC1)Nc1ccc(S(=O)(=O)N2CCCCCC2)cc1 | n
O=C(CN1C(=O)NC(CCc2ccccc2)C1=O)Nc1ccccc1C(F)(F)F (configuration not stated) | n
Cn1c(SCC(=O)c2ccc(-c3ccccc3)cc2)nnc1-c1ccco1 | n
CN(Cc1cn(Cc2cccc(Cl)c2)nn1)C1CN(Cc2cn(Cc3cccc(Cl)c3)nn2)S(=O)(=O)C1 (configuration not stated) | n
COc1ccc2[nH]c3c(c2c1)CCN[C@]31C(=O)Nc2ccccc21 | n
CC(=O)N1CCc2cc(S(=O)(=O)NC3CCN(C(=O)C(C)(C)C)CC3)ccc21 | n
Cc1ccc(CNc2cnccn2)cc1 | n
CC(C)C(C)NC(=O)Cn1cnc2c(oc3ccccc32)c1=O (configuration not stated) | n
CCCCCCCCN1C(=O)[C@@H](CC(=O)N2CCN(C(=O)c3ccco3)CC2)C[C@@]2(C(=O)OC)C1=C[C@H](C(C)C)O[C@@H]2C1CC1 | n
O=C(C1CCCN1S(=O)(=O)c1ccccc1[N+](=O)[O-])N1CCN(c2ccccc2)CC1 (configuration not stated) | n
COc1ccc(/C=N/NC(=O)c2cccc(NC(=O)c3ccccc3Cl)c2)cc1 | n
COC(=O)C1=C(C)N(Cc2ccccc2C(F)(F)F)C(=NCc2ccc(OC)cc2)NC1c1ccccc1 (configuration not stated) | 13.4 | TbREL1 conf=16.2
O=C(OCc1cn(Cc2c(F)cccc2F)nn1)N1CCCC1 | n
Cc1cnc(C)c(Nc2nc(C(N)Cc3ccc(Cl)cc3)cs2)n1 (configuration not stated) | 11 | TbREL1 conf=n
O=C(Nc1ccc(F)cc1)OC1CC2CC1[C@H]1CCCCN1[C@H]2Cc1ccccc1 (some centres not stated) | n
SMILES | TbREL1 inh | others
Cc1ccc2nsnc2c1NC(=O)CCl | 11.2 | TbREL1 conf=n
O=S(=O)(c1cccs1)N1CCN(c2ccccc2)CC1 | 16.2 | TbREL1 conf=n
O=C(O)c1ccccc1-c1noc(-c2ccccc2F)n1 | 13 | TbREL1 conf=n
C#CCNC(=O)C[C@@H]1C[C@]2(C(=O)OCC)CCC3=C2N(CCC3)C1=O | n
Cn1c(N)c(C(=O)CSc2nnc(C3CC3)n2Cc2ccccc2)c(=O)[nH]c1=O | n
C[C@@H](CN1C2=NC[C@H](Cc3ccccc3)N2C[C@H]1Cc1ccc(O)cc1)NC(=O)CCC1CCCCC1 | n
CCN(C(=O)[C@@H](C1CC1)[C@@H](O)c1ccc(Cl)cc1)c1ccccc1 | n
CN(C(=O)c1ccccc1C(=O)OCC(=O)c1ccc(F)c(F)c1)C1CCCCC1 | 12 | TbREL1 conf=n
CN(C(=O)c1ccccc1C(=O)OCC(=O)c1ccc(F)cc1)c1ccccc1 | n
Cc1ccc2c(c1)-c1c(cnn1CC(=O)NCCc1ccccc1F)CO2 | n
COc1cccc(N(C)C(=O)[C@@H](C)[C@@H](O)c2ccc(C(C)=O)cc2)c1 | n
Cc1nnc(N=c2ssnc2Cl)o1 | 13.4 | TbREL1 conf=19.5
C(C#CCCCCCCCCC[n+]1ccccc1)#CCCCCCCCCC[n+]1ccccc1 | 11 | TbREL1 conf=24
FC(F)(F)c1cccc(N2CCN(C3=Nc4ccccc4Sc4ccccc43)CC2)c1 | n
CC(=O)NCCNC(=O)C1(C)Cc2c(-c3cccc(C(N)=O)c3)ccnc2O1 (configuration not stated) | 14 | TbREL1 conf=n
CC(C)c1ccc(CNCc2ccccc2)cc1 | n
Cc1nc2ccccc2n1CC(=O)c1ccc(O)c(O)c1 | 16 | TbREL1 conf=16
COc1ccc(CC(N)c2csc(Nc3ccc(C(C)=O)cc3)n2)cc1 (configuration not stated) | n
CC(C)CN1C(=O)C[C@@]2(C(=O)N(C)c3ccc(NC(=O)C(F)(F)F)cc32)C1c1ccccc1 (some centres not stated) | n

High-throughput results from PubChem BioAssay.
